Source: PubChem
Most compounds without a hit are left out; they make up all but 3.2% or so of the library.
GALK inhibitor – galactokinase (human) inhibition | Purified GALK, Kinase-Glo residual ATP luminescence | P51570 | 0.007% of 270,000 active | Potency, µM (top dose mostly 57.5 µM), without a hit: at the highest dose activity change, negative = inhibition, most hits filed as inhibitors | AID 1868; note: potency is the fitted concentration of half-maximal effect
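Luminescence from leftover ATP (Ultra-Glo luciferase/luciferin) served as read-out after a 1 h room-temperature reaction of 5 nM GALK with 35 uM ATP and 100 uM galactose.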
USP1 inh – USP1/UAF1 (human) deubiquitinase inhibition. recombinant USP1/UAF1, Ub-Rhodamine cleavage fluorescence. O94782. Potency, µM (titrated, usually from 57.1 µM), inactives show at the top dose activity change, negative = inhibition, most hits filed as inhibitors. AID 743255. 0.23% of 390,000 active; note: potency is the fitted concentration of half-maximal effect; nearly all actives have a fitted effect of over 60% in size
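1 nM enzyme complex + cpd, 15 min RT; start with Ub-Rho 150nM final; kinetic fluorescence ex 480/em 540, 6 reads q60 s. Buffer 50mM HEPES pH 7.8, 0.5mM EDTA, 0.1 mg/ml BSA, 1mM TCEP, 0.01% Tween-20.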
VDR inh – vitamin D3 receptor (human) inhibition | P11473 | VDR-SRC2-3 peptide fluorescence polarization, 2 h | Potency, µM, for inactives: max response, negative = inhibition, most hits filed as inhibitors | 0.93% of 400,000 active | AID 504847; note: potency is the fitted concentration of half-maximal effect
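Fluorescence polarization assay of small-molecule disruption of VDR binding to coregulator peptide SRC2-3. Compounds and controls pin-transferred, then read after 2 h incubation at ambient room temperature.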
USP2a inh – inhibitors of human ubiquitin-specific protease USP2a; AID 463254; USP2 core, Ub-CHOP2 coupled fluorogenic reporter, 485/531; Potency, µM (series often up to 38.3 µM), without a hit: top-dose activity change, negative = inhibition, actives largely listed as inhibitors; O75604; 0.01% of 330,000 active;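 note: potency is the fitted concentration of half-maximal effect; plate controls were DMSO wells for no effect and full inhibition by NEM control for full effect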
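Cell-free coupled assay: 10nM USP2 core preincubated 30min RT with compound in Tris-HCl pH 8.0/CaCl2/CHAPS buffer, then 25nM Ub-CHOP2 and 25nM reporter substrate; fluorescence (Ex 485/Em 531) read after 60min RT, normalized to NEM inhibition, concentration-response curves fitted.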
PLK1 PBD inh – blocks phosphopeptide binding to human PLK1 polo-box domain. P53350. Plk1 PBD binding of FITC phosphopeptide, fluorescence polarization. Potency, µM, without a hit: max response, negative = inhibition, usual class: inhibitors. 2.8% of 360,000 active. AID 720504; note: potency is the fitted concentration of half-maximal effect; series mostly up to about 57 µM; nearly all actives have a fitted effect of over 65% in size
Target sequence (P53350 whole entry, looked up, the tested form may be a part): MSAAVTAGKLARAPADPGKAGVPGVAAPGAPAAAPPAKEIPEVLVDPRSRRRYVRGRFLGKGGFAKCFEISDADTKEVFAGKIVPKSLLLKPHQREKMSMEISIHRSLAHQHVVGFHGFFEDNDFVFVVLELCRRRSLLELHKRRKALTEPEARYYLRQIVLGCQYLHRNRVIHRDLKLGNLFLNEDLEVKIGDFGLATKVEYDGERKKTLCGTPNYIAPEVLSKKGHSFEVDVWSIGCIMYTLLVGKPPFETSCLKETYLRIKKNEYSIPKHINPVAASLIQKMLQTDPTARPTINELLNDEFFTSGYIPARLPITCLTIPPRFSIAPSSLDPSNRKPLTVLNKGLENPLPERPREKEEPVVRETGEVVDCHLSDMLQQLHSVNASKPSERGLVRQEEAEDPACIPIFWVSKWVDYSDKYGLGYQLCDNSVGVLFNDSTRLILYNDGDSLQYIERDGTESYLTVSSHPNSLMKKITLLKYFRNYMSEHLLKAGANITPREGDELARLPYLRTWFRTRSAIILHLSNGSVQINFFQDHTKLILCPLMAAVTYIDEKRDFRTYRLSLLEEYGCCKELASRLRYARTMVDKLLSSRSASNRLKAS
Coupling enz – coupling enzyme interference in Giardia aldolase counter-screen; coupling enzyme system counterscreen, AmpLite Red fluorescence; activity change, negative = inhibition, % at 58.2 µM, hits read low; 0.67% of 290,000 active; AID 2472; in the data active = activity change below about -30%
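Final compound at 57.5 uM, incubated 10 min at RT with coupling enzyme reagent (glyceraldehyde-3-phosphate), then 20 min with substrate and AmpLite Red detection. Fluorescence read at 525/598 nm; tests interference with the coupling assay, not aldolase inhibition.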
Numbers without * were called inactive; ? = inconclusive; nt = not tested or not shown. Unless noted, calls come from the whole dose curve; as a rule, active = well fitted curve in the direction sought with a large enough effect; inconclusive = small, poorly fitted or top-dose-only effect, or another doubt; inactive = no such curve, though single readings can be large; an effect the other way counts as inactive or inconclusive. Unless noted, % is set by controls: 0 for no effect and ±100 for the full control effect.

SMILES | GALK inhibitor | USP1 inh | VDR inh | USP2a inh | PLK1 PBD inh | Coupling enz
c1cc(SSc2ccncc2)ccn1 | -8% | 2% | 32µM* | 9% | 1.9µM* | -1
O=C(Nc1cccc(-c2nc3ncccc3o2)c1)c1ccc2c(c1)OCO2 | nt | -7% | ? | nt | 27µM* | nt
O=C1OC(c2cccs2)=N/C1=C/c1ccc(-c2cccc(C(=O)O)c2)o1 | 6% | -19% | 79µM* | -5% | 19% | 1
C=C(Cl)COc1ccc2c(CCC)cc(=O)oc2c1 | 0% | -17% | 21% | 0% | -3% | 4
O=C1NN(c2ccccc2)C(=O)/C1=C/c1ccc(-c2ccc(Cl)c(C(=O)O)c2)o1 | -1% | -22% | ? | 4% | ? | 2
COc1cccc(-c2[nH]nc3c2C(c2ccoc2)C(C#N)=C(N)O3)c1 (stereo unspecified) | 0% | -9% | -5% | 3% | 27µM* | -23
NS(=O)(=O)c1ccc(CNC(=O)c2ccc3c(c2)OCO3)cc1 | nt | -6% | -3% | -2% | -4% | nt
c1ccc(CN2CCN(c3ncnc4nc[nH]c34)CC2)cc1 | -1% | ? | -14% | 1% | -14% | 0
CSc1ccc(OC2CCCCC2NS(=O)(=O)c2ccccc2)cc1 (stereo unspecified) | -1% | -11% | -22% | 0% | 24µM* | 4
O=C(O)COc1ccc2ccccc2c1 | nt | nt | 4% | nt | nt | 2
C/C(=N\N1C(=O)CSC1=S)c1ccc(Br)cc1 | 9% | ? | ? | 1% | 5.3µM* | 1
Cc1ccsc1C1NC(=O)c2ccccc2N1 (stereo unspecified) | 0% | -12% | -8% | 5% | -11% | 0
N#CC1=C(N)N=C(SCc2ccccc2)C(C(N)=O)C12CCCCC2 (stereo unspecified) | 1% | -2% | -2% | 0% | -3% | -4
CCOC(=O)Cc1csc(SC(C)C(=O)NCC(=O)Nc2ccc(F)c(F)c2F)n1 (stereo unspecified) | -3% | 5% | 9% | -1% | 1% | nt
CN1CCN(/N=C/c2nc(-c3ccccc3Cl)n3ccccc23)CC1 | 0% | -17% | 15% | -1% | -6% | 2
COc1ccccc1-n1cnnc1SCC(=O)NCc1cccs1 | 0% | -1% | -3% | 9% | -6% | -2
N#CC1=C2SCN(Cc3ccco3)CN2C(=O)CC1c1ccccc1F (stereo unspecified) | -3% | -6% | 32µM* | 1% | 27µM* | -17
COc1cccc(C(c2c(C)[nH]n(-c3ccccc3)c2=O)c2c(C)[nH]n(-c3ccccc3)c2=O)c1OC | 2% | -13% | ? | 0% | 12µM* | -2
Cc1cnc(NC(=O)COc2ccccc2)s1 | 11% | -2% | -1% | -1% | 30µM* | 0
CC(=O)c1cccc(N(CC(=O)Nc2ccc(S(=O)(=O)N3CCCC3)cc2)S(C)(=O)=O)c1 | 4% | -20% | -7% | 2% | 0% | nt
CCOC(=O)C1=NOC(COc2ccccc2C=O)C1 (stereo unspecified) | 0% | -15% | ? | -1% | 27µM* | 0
COc1cccc(-n2nnnc2SCC(=O)NCCc2ccc(OC)c(OC)c2)c1 | 10% | -4% | -9% | 2% | ? | 0
COc1ccc(C(=O)Nn2c(CCC(=O)O)ccc2-c2ccc(C)cc2)cc1OC | -2% | -18% | 7% | -1% | 21µM* | 9
COCc1nnc(NC(=O)CSCc2ccccc2)s1 | 0% | -9% | -5% | -2% | 21µM* | nt
CCCOc1ccc(/C=C/C(=O)NC2CCCCC2)cc1OC | -1% | -6% | 0% | -1% | 10% | 3
SMILES | GALK inhibitor | USP1 inh | VDR inh | USP2a inh | PLK1 PBD inh | Coupling enz
O=C(NC1CCCCCC1)C1CC(=O)N(c2ccc(Cl)cc2)C1 (stereo unspecified) | 14% | ? | -15% | 3% | -10% | 0
O=C(Nc1cc(Cl)ccc1-n1cncn1)c1cccs1 | nt | -4% | -25% | 0% | -6% | nt
COc1cc(Cl)ccc1NC(=S)N(CCCN1CCOCC1)Cc1cn(C)c2ccccc12 | -2% | -17% | ? | -2% | 5.3µM* | -3
COc1ccc2c(c1OC)C(=O)N1c3ccccc3N=C(c3ccc([N+](=O)[O-])cc3)CC21 (stereo unspecified) | 0% | -10% | 89µM* | -3% | 0% | -10
Cc1cc(C)c[n+](C(C)C(=O)c2ccc(-c3ccccc3)cc2)c1 (stereo unspecified) | 0% | -18% | 9% | 4% | -9% | 1
O=C(c1ccccc1NS(=O)(=O)c1ccc([N+](=O)[O-])cc1[N+](=O)[O-])N1O[C@@H]2C=C[C@H]1C2 | nt | ? | 45µM* | 4% | ? | nt
CCCc1nc2c(s1)CCc1onc(-c3ccc(OC)cc3)c1-2 | nt | ? | ? | nt | 27µM* | nt
CCSc1nc(-c2cccs2)nc2ccccc12 | 6% | -12% | -7% | 1% | 24µM* | -1
C/C(=C\C(=O)c1cccnc1)Nc1ccc(O)cc1 | -3% | -9% | -4% | 1% | -8% | -21
Clc1ccccc1-c1nn2c(Cn3cnc4ccccc43)nnc2s1 | 2% | -19% | -23% | -8% | 24µM* | 2
O=C(NCC(=O)N(CCN1CCOCC1)C(C(=O)NC1CCCC1)c1cccnc1)c1cccs1 (stereo unspecified) | nt | -7% | 9% | 3% | -2% | 0
COC(=O)c1sccc1-n1cccc1C(=O)C(=O)N1CCCC1 | -2% | -21% | 0% | 0% | 0% | 2
CCOn1c(=O)c(-c2cccs2)[n+]([O-])c2ccccc21 | -2% | -8% | 4% | 2% | ? | 2
COc1cccc(-c2cc(C(F)(F)F)n3ncc(C(=O)NCC4CCCO4)c3n2)c1 (stereo unspecified) | 4% | -6% | -11% | 3% | -4% | -1
CCOC(=O)/C(C#N)=C\c1cc(OC)c(OC)cc1[N+](=O)[O-] | 5% | -13% | 20µM* | -1% | 7.5µM* | 2
COc1cc2c(cc1NC(=O)c1cncc(Br)c1)oc1ccccc12 | 0% | -30% | -10% | 1% | 27µM* | 3
CN(C)CCCN(C(=O)c1ccc2c(c1)CCCC2)c1nc2c(F)cccc2s1 | -4% | -18% | -17% | -8% | -12% | -37*
COc1cccc(CN(C)Cc2c(O)ccc3ccccc23)c1 | 1% | -14% | 0% | 4% | 17µM* | -16
COc1ccc(-n2sc3c(c2=S)-c2cc(OC)ccc2NC3(C)C)cc1 | 0% | -23% | 2% | -2% | 24µM* | 2
O=C(Nc1nc(-c2ccccn2)cs1)c1cc(S(=O)(=O)N2CCOCC2)ccc1F | nt | -12% | 29% | -2% | ? | nt
